Results filed as inconclusive are left out. A call without a number means that no potency is given here. Unmarked numbers belong to inactive results. Active and inactive are the calls of the source. Calls come from the whole dose curve; as a rule, active = well fitted curve in the direction sought with a large enough effect; inconclusive = small, poorly fitted or top-dose-only effect, or another doubt; inactive = no such curve, though single readings can be large; an effect the other way counts as inactive or inconclusive.
Legend:
[1] = Vero cells viability qHTS for Zika virus inhibitors (AID 1347167)
Procedure, shortened: (§1)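 Cells seeded at 2.5 x 10^5 cells/mL in DMEM with 4% FBS and attached overnight at 37 degrees C, then exposed to compound for 24 to 48 hours. Viability read as ATP content by CellTiter Glo luminescence.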

[2] = HepG2 cells viability qHTS for Zika virus inhibitors (AID 1347168)
Procedure, shortened: as §1

[3] = Tertiary RLuc qRT-PCR qHTS assay for Zika virus inhibitors (AID 1347169); note: top concentration of the series differs between compounds; nearly all actives have a fitted effect of over 55% in size
Procedure, shortened: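 Luminescence read-out: live-cell Renilla luciferase substrate applied to infected Vero cells, signal measured after 1-1.5 hrs. Cells had received compound before ZIKV-RLuc (Cambodian strain, MOI 1-2) infection and were incubated 48-72 hrs at 37 degrees C.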

[4] = system: Zika virus NS2B-NS3 protease (linked); assay: 384 well plate NINDS AMC confirmatory qHTS for Zika virus inhibitors (AID 1347163); settings: Recombinant NS2B-NS3 protease, Ac-VKTGKR-AMC fluorescence; note: potency is the fitted concentration of half-maximal effect; nearly all actives have a fitted effect of over 50% in size
Procedure, shortened: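 Linked NS2B-NS3 protease (final 5 nM, 30 nM or 60 nM) was preincubated with compounds (final up to 1 mM) for ~15 minutes. Ac-VKTGKR-AMC substrate (final 30 microM) then reacted for 25 minutes at room temperature in the dark. Fluorescence (ex 355/em 460 nm) was normalized to no-enzyme and no-inhibitor controls.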

[5] = system: Zika virus NS2B-NS3 protease (linked construct); assay: 384 well plate NINDS Rhodamine confirmatory qHTS for Zika virus inhibitors (AID 1347164); settings: rhodamine-110 peptide substrate fluorescence;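 note: fluorescence from protease cleavage of Ac-LKRR-rhodamine 110 substrate; potency is the fitted concentration of half-maximal effect; nearly all actives have a fitted effect of over 65% in size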
Procedure, shortened: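 Fluorescence read at ex 485 nm/em 538 nm, 25 min after adding 10 microM Ac-LKRR-Rd substrate at room temperature in the dark; signal normalized to no-enzyme and no-inhibitor controls. Enzyme final 5, 30 or 60 nM; compounds, ~15 min preincubation.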

[6] = OV-KATE Cancer Cell Toxicity qHTS against the NCATS CANVASS Library (AID 1347345)
Procedure, shortened: (§2)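 Toxicity is measured over 72 h of compound exposure at 37 degrees C under 5% CO2. Each well holds 1000 cells, pre-incubated for 4 hours before dosing across an 11-point range. CellTiter-Glo luminescence gives viability.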

[7] = HPAF-II Cancer Cell Toxicity qHTS against the NCATS CANVASS Library (AID 1347346); note: series mostly up to about 38 µM; nearly all actives have a fitted effect of over 55% in size
Procedure, shortened: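 Luminescence from CellTiter-Glo, added after 72 h compound exposure and a 15 min room-temperature incubation, served as the viability readout. HPAF-II cells (1000/well) received an 11-point concentration series.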

[8] = UWB1.289 Cancer Cell Toxicity qHTS against the NCATS CANVASS Library (AID 1347347); note: series mostly up to about 38 µM; nearly all actives have a fitted effect of over 60% in size
Procedure, shortened: as §2

[9] = OV-SAHO Cancer Cell Toxicity qHTS against the NCATS CANVASS Library (AID 1347348); note: series mostly up to about 38 µM; nearly all actives have a fitted effect of over 55% in size
Procedure, shortened: as §2

[10] = Panc-1005 Cancer Cell Toxicity qHTS against the NCATS CANVASS Library (AID 1347349); note: series mostly up to about 38 µM; nearly all actives have a fitted effect of over 60% in size
Procedure, shortened: as §2

Which outcome [1] does the source give for `O=C(O)[C@@H]1[C@H]2C[C@H]3c4[nH]c5ccccc5c4CCN3C[C@@H]2CC[C@@H]1O` here?
The outcome was “inactive”.

What about the outcome [2] of the same compound?
The outcome was “inactive”.

And the outcome [3]?
Its outcome is “inactive”.

Which Potency [4] does the source give for `O=C(O)Cn1c(C(=O)Nc2nc(-c3ccccc3Cl)cs2)cc2ccccc21` here?
Its Potency is 70.8 µM (active).

And the Potency [5]?
Its Potency is 28.2 µM (active).

And the outcome [1]?
The outcome was “inactive”.

And the outcome [2]?
The outcome was “inactive”.

What about the outcome [3] of the same compound?
Its outcome is “inactive”.

With `C[C@@H]1O[C@@H](OC[C@H]2O[C@@H](Oc3c(-c4ccc(O)c(O)c4)oc4cc(O)cc(O)c4c3=O)[C@H](O)[C@@H](O)[C@@H]2O)[C@H](O)[C@H](O)[C@H]1O` as the compound, how does the outcome [6] read?
The outcome was “inactive”.

And the outcome [7]?
The outcome was “inactive”.

What about the outcome [8] of the same compound?
The outcome was “inactive”.

And the outcome [9]?
Its outcome is “inactive”.

What about the outcome [10] of the same compound?
Its outcome is “inactive”.

Which activity change, negative = inhibition [3] does the source give for `COc1ccccc1Oc1c(NS(=O)(=O)c2ccc(C(C)(C)C)cc2)nc(-c2ncccn2)nc1OCCO` here?
Its activity change, negative = inhibition is 14.1% [at 1.74 µM].

Which results are given for `CN1C[C@@H]2C[C@H]1CN2c1cc2c(cc1F)c(=O)c(C(=O)O)cn2C1CC1`?
outcome [1]: inactive; outcome [2]: inactive; outcome [3]: inactive
